Test results taken from PubChem BioAssay (NCI).
This is part of a sample that, as a whole, favours compounds with a hit. Of some 83,000 tested, about 20% had one in any assay.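 Interpretation: 100, growth as untreated; towards 0, rising growth inhibition; 0, no net growth; 0 to -100, cell death. Compounds scoring below 10 were considered active.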 Values without a mark were called inactive. The source made the active and inactive calls.

Key:
Experiment in all cases: NCI-60 one-dose screen, 48 h (100 = growth as untreated, 0 = no growth, -100 = all killed)
Settings in all cases: 10 µM
SK-MEL-2 melanoma = system: SK-MEL-2 melanoma
EKVX NSCLC = system: EKVX NSCLC
SN12C renal = system: SN12C renal
UO-31 renal = system: UO-31 renal
TK-10 renal = system: TK-10 renal
ACHN renal = system: ACHN renal
CAKI-1 renal = system: CAKI-1 renal
A498 renal = system: A498 renal
CCRF-CEM leukemia = system: CCRF-CEM leukemia
MOLT-4 leukemia = system: MOLT-4 leukemia

SMILES | growth (SK-MEL-2 melanoma) | growth (EKVX NSCLC) | growth (SN12C renal) | growth (UO-31 renal) | growth (TK-10 renal) | growth (ACHN renal) | growth (CAKI-1 renal) | growth (A498 renal) | growth (CCRF-CEM leukemia) | growth (MOLT-4 leukemia)
CC(=O)Nc1ccc(-c2cn(-c3cccc(C(=O)Nc4cc(C(F)(F)F)cc(C(F)(F)F)c4)c3)nn2)cn1 | -38.6% (active) | -25.7% (active) | -50.1% (active) | 1.1% (active) | -10.4% (active) | -26.2% (active) | -44.3% (active) | -30.2% (active) | -25.4% (active) | -37.1% (active)
N#C/C(=C\c1ccc(N(c2ccccc2)c2ccccc2)cc1)C(N)=O | 23.5% | 90.2% | 90.5% | 49.9% | -37.7% (active) | 88% | -24% (active) | -99.8% (active) | 59.9% | 56%
CN1C(=O)/C(=C/c2ccc3ncsc3c2)NC1=NC12CC3CC(CC(O)(C3)C1)C2 | -82.3% (active) | 12.3% | 4.63% (active) | -0.057% (active) | 39.2% | 0.736% (active) | 8.2% (active) | -10.5% (active) | 5.06% (active) | 4.59% (active)
NS(=O)(=O)c1ccc(N=Nc2c(O)n(CC(=O)Nc3ccccc3Br)c3ccccc23)cc1 | 1.95% (active) | 49.1% | 47.6% | 14.4% | 63.3% | 13.9% | 23.7% | 94.1% | 57.2% | 41.4%
O=C(CSc1nnc(-c2c[nH]c3ccccc23)n1-c1ccccc1)c1ccccc1 | 91.9% | 68.4% | 44.7% | 55.5% | 72% | 60.5% | 53.2% | 106% | 91.4% | 90.6%
Brc1ccc(/C=N/Nc2ncnc3sc4c(c23)CCN(Cc2ccccc2)C4)cc1 | 112% | 94.2% | 64.4% | 73.9% | 125% | 56.5% | 70% | 117% | 22.5% | 46.2%
COc1ccc(-c2cc(C(=O)N=Nc3c(O)[nH]c4ccc(Br)cc34)c3ccccc3n2)cc1 | 122% | 44.4% | 5.56% (active) | 43.2% | 97.8% | 24.5% | 57.1% | 143% | 18.9% | 4.15% (active)
CCOC(=O)C(Cc1ccccc1)N1C(=O)/C(=C/N2N=C(c3ccc(OC)cc3)CC2c2ccc3ccccc3c2)SC1=S (stereo not given) | -64.1% (active) | -7.27% (active) | 8.88% (active) | 16.2% | 24.8% | 23.2% | 24.8% | -13.3% (active) | 5.96% (active) | 4.16% (active)
COc1ccc(NC(=O)Nc2ccc(OCC(=O)N=Nc3c(O)[nH]c4ccc([N+](=O)[O-])cc34)cc2)cc1 | 89.4% | 83.7% | 72.5% | 94.3% | 113% | 102% | 92.5% | 101% | 93.7% | 100%
N#Cc1ccc(-c2nn(-c3ccc(C(=O)O)cc3)cc2CNc2cccc(Br)c2)cc1 | 71.7% | 65.9% | 59.2% | 60.5% | 102% | 66.8% | 73.4% | 94.5% | 23.7% | 23.9%
N#Cc1ccc(-c2nn(-c3ccc(C(=O)O)cc3)cc2CNc2ccc(Cl)cc2)cc1 | 96.2% | 67.8% | 82.2% | 61.8% | 108% | 74.6% | 71.2% | 111% | 77.5% | 68.8%
O=C(Nc1ccc(Cl)c([N+](=O)[O-])c1)Nc1ccc(Cl)c([N+](=O)[O-])c1 | 30.7% | 17.8% | 1.65% (active) | -2.65% (active) | 48.3% | 4.21% (active) | 8.32% (active) | 20.1% | 14.2% | 21.7%
COc1ccc([C@H]2C(C(=O)c3ccc(Cl)cc3)C3(N[C@@H]2c2ccccc2)C(=O)Nc2ccc(Br)cc23)cc1 (stereo not given in full) | -64.5% (active) | 6.66% (active) | -81.3% (active) | 0.589% (active) | 9.79% (active) | 0.391% (active) | 2.8% (active) | -7.09% (active) | 13.9% | 12.1%
